The sample as a whole holds a higher share of hits than the screen did.
RBX1-CUL1 inh – inhibitors of human ROC1-CUL1 ubiquitin ligase activity; AID 1347404, 2020; inhibition, % at 10 µM; 140,000 tested, 0.6% active; in vitro K48 di-Ub FRET, acceptor:donor ratio, 45 min; E3 ubiquitin-protein ligase RBX1 (Homo sapiens) + Cullin-1 (Homo sapiens), P62877+Q13616; in the data active = inhibition above about 25%
Target sequence (P62877 whole entry, looked up): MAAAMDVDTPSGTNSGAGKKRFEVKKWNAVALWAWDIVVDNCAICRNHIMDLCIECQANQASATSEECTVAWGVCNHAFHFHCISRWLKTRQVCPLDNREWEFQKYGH
Target sequence (Q13616 whole entry, looked up): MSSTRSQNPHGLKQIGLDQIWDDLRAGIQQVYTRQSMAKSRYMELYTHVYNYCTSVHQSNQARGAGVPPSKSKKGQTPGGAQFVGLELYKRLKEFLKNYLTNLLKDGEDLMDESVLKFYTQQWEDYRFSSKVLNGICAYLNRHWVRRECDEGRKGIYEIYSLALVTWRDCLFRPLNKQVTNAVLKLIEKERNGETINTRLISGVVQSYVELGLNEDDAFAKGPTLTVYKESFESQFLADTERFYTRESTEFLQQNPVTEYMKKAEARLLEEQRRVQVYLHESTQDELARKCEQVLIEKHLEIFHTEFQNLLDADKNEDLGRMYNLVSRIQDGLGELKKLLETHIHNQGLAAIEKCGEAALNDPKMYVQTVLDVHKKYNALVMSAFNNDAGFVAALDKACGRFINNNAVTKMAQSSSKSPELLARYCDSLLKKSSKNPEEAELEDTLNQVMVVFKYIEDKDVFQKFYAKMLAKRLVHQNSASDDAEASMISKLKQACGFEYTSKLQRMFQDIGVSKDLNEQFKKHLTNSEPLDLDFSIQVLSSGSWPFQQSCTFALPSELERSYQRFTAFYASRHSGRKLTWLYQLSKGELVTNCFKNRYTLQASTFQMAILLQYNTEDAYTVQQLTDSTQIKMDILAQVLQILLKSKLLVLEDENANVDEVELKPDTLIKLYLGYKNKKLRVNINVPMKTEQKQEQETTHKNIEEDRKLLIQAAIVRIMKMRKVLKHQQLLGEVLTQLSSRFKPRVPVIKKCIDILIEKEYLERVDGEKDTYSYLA
Starred values were filed as active, the others as inactive.

SMILES	RBX1-CUL1 inh
Cc1ccc(/C=C2/C(=O)NN(c3cccc(C(F)(F)F)c3)C2=O)o1	9
COc1ccccc1/C=C/C(=O)C1C=C(Br)C=C(Br)C(=O)C1=O (stereo not given)	28*
Cc1cc(C)c(S(=O)(=O)Nc2ccc(O)c(Cl)c2)cc1C	9
CC1=CC=CN2C1=NC(C(F)(F)F)(C(F)(F)F)N=C2c1cccnc1	8
CC1=C(C#N)C(=O)N(CC(C)O)C(=O)/C1=C/c1ccc(-c2ccc(Br)cc2)o1 (stereo not given)	47*
COc1ccc(OC)c(S(=O)(=O)NCCC(=O)O)c1	-9
CCCCNC1=NS(=O)N=C1Nc1ccc(Cl)c(Cl)c1 (stereo not given)	-1
O=C1Oc2ccc3ccccc3c2C(=O)C1CC1C(=O)Oc2ccc3ccccc3c2C1=O (stereo not given)	32*
CCN=C1CC=CC=C(C(=O)/C=C/c2cccc(OC)c2OC)C1=O	-3
CN1c2ccccc2N(C)C1c1cccs1	6
COc1cc(/C=C2\C(=O)NN(c3ccccc3)C2=O)cc(I)c1OCc1ccc(Cl)c(Cl)c1	12
CCCNC(=O)CN(Cc1c(Cl)cccc1Cl)S(=O)(=O)c1ccc(Cl)cc1	-8
Cc1ccccc1C(c1ccccc1)C1C(=O)c2ccccc2C1=O (stereo not given)	-4
O=C(N/N=C/c1cc([N+](=O)[O-])ccc1O)c1cnccn1	-7
CC(=O)c1sc(N2C(=O)C(=O)C(C(=O)c3cc4ccccc4o3)C2c2ccc(F)cc2)nc1C (stereo not given)	-1
Cc1ccc(NC(=O)c2c(NC(=O)C(C)(C)C)sc3c2CCCC3)c(C)c1	-5
Cc1ccc2c(Cl)c(C(=O)Nc3cccc4ccccc34)sc2c1	5
Cc1ccccc1NC(=O)CN1C(=O)S/C(=C\c2ccc(-c3cccc(C(=O)O)c3C)o2)C1=O	11
COc1ccc(C(C)(C)NC(=O)C2CCC(=O)N(Cc3ccccc3F)C2)cc1OC (stereo not given)	0
COc1cccc2c1C(=O)c1c(O)c3c(c(O)c1C2=O)C[C@@](O)(C(=O)COC(C)=O)C[C@@H]3O	9
O=C(NCC1CCCO1)Nc1nnc(C(F)(F)F)s1 (stereo not given)	4
O=C1NN(c2ccccc2)C(=O)/C1=C/c1cccc(OCc2ccc(Cl)c(Cl)c2)c1	7
O=C1C(=O)N(c2nccs2)C(c2ccc(Cl)cc2)C1C(=O)c1ccccc1 (stereo not given)	64*
CCN1CCN(CC(O)COc2ccc(C(C)(C)C)cc2)CC1 (stereo not given)	-1
O=C(CSc1nc2sc3c(c2c(=O)[nH]1)CCCC3)NCCCO	2
SMILES	RBX1-CUL1 inh
O=C1NN(c2ccc(Cl)cc2)C(=O)/C1=C/c1cc(Br)cc([N+](=O)[O-])c1O	85*
Cc1cc2c(c(=O)n1Cc1cccnc1)C(c1ccc(Cl)cc1)C(C#N)C(=N)O2 (stereo not given)	5
NCCNc1nc(-c2cccc(Br)c2)nnc1-c1ccccc1	54*
CC1=NC(=O)C(C(=O)/C=C/c2ccc3c(c2)OCO3)=C(C)C1	-7
CC(=O)N1CCC(C(=O)Nc2ccc(C)c(C)c2)CC1	1
O=c1c2cnc3nc(C(F)(F)F)nn3c2ccn1Cc1ccccc1	0
C=C(C)Cn1c(=O)c2c(nc3n(-c4ccccc4)c(C)cn23)n(C)c1=O	6
Cc1[nH]n(-c2ccccc2)c(=O)c1C(c1ccc(-c2ccc(Br)cc2)o1)c1c(C)[nH]n(-c2ccccc2)c1=O	-9
COc1ccc(C(=O)Oc2ccc(C(c3c(C)[nH][nH]c3=O)c3c(C)[nH][nH]c3=O)cc2OC)cc1	13
C=CCOc1c(Br)cc(/C=C2\SC(=O)N(Cc3ccc(F)cc3)C2=O)cc1OCC	-2
O=C(NC(=O)C(F)(F)F)Nc1ccccc1Cl	11
CCOC(=O)c1c(C)sc(-c2c(-c3ccc4c(c3)OCCO4)[nH]c3c2c(=O)[nH]c(=O)n3C)c1O	30*
COc1cccc2c1N(C)C(=O)CC2=O	-3
CC[n+]1cc(Cl)nc(-c2ccccc2)c1-c1ccccc1	39*
CCS(C)=NS(=O)(=O)c1ccc(C)cc1 (stereo not given)	6
Cc1[nH]n(-c2ccccc2)c(=O)c1/C=N/NC(=O)Cc1ccc(Br)cc1	0
COc1cc(Br)cc2cc(C(=O)NCCc3c(C)[nH]c4ccc(C)cc34)c(=O)oc12	-5
COC(=O)c1c(C)sc(-c2c(-c3cccc(Cl)c3)[nH]c3c2c(=O)[nH]c(=O)n3C)c1O	28*
O=C(CCC1CCCN(C(=O)c2cc(=O)c3ccccc3o2)C1)N1CCOCC1 (stereo not given)	-8
O=S(=O)(N/N=C/c1ccc2c3c(cccc13)CC2)c1ccccc1	6
CCOC(=O)C#CCN1C(=O)c2ccccc2C1=O	40*
COc1ccc2occ(/C=N/NC(N)=S)c2c1	6
CSc1nsc(SCCC(=O)Nc2ccccc2)n1	-4
COc1ccc(/C=C/C(=O)Nc2ccc(C)c(Cl)c2)cc1OC	2
Cc1cccc(N2NC(=O)/C(=C/c3ccccc3)C2=O)c1	-9
SMILES	RBX1-CUL1 inh
CC(=O)C(C(C)=O)=C1SCC(c2ccccc2)S1 (stereo not given)	11
O=C1NN(c2ccc(I)cc2)C(=O)/C1=C\c1cccs1	4
COc1ccc(NC(=O)CN2C(=O)S/C(=C/c3cccn3-c3ccc(C)c(C)c3)C2=O)cc1	-2
Nc1ccnc2ncccc12	9
CC1CCC(C(C)C)c2c1cnn2-c1ccccc1 (stereo not given)	-3
COc1cc(Br)cc(/C=C2\C(=O)NN(c3ccc(C)c(Cl)c3)C2=O)c1O	43*
Cn1cc(C2C(=O)NC(c3ccccc3)=NN2C(=O)c2ccccc2)c2ccccc21 (stereo not given)	-5
Cn1c(NCc2ccccn2)nc2ccccc21	-4
CCCCOc1ccccc1C1c2c(n[nH]c2-c2ccccc2)OC(=N)C1C#N (stereo not given)	10
CN=C1CC=C(Br)C=C(C(=O)/C=C/c2ccc3c(c2)OCO3)C1=O	-1
Cc1cc(NC(=O)c2cccc(S(=O)(=O)NCc3ccco3)c2)no1	2
Cc1ccc(N2C(=O)/C(=C/c3cc(C)n(-c4ccccc4)c3C)C(=O)N(c3ccccc3)C2=S)cc1C	0
COc1cc(C(=O)OCC2c3ccccc3-c3ccccc32)cc(OC)c1OC	-1
O=c1/c(=C\c2cccs2)sc2n1C(c1cccc(F)c1)C1=C(N=2)c2ccccc2CC1 (stereo not given)	2
Cc1ccc(S(=O)(=O)N2CCSC2c2ccc(Cl)cc2Cl)cc1 (stereo not given)	0
Cc1ccc(C(=O)NC(=S)Nc2c(Br)cc(Br)cc2Br)cc1	-7
O=C1NN(c2ccc(I)cc2)C(=O)/C1=C\c1ccc(O)cc1O	-15
CCn1c(CNC(=O)c2ccc(C)cc2)nnc1SCC(=O)Nc1ccc(Br)c(C)c1	4
Cc1ccsc1/C=C1/C(=O)NC(=S)N(c2cccc(Cl)c2Cl)C1=O	54*
COc1cccc(CN2CCCC3(CCN(C(=O)c4cnc(C)cn4)C3)C2)c1 (stereo not given)	8
Cc1ccc(-c2ccc(/C=C3/SC(=S)NC3=O)o2)c(Br)c1	96*
COc1ccc(/C=N/OC(=O)c2ccccc2)cc1	4
CC1(C)CCC2N(c3ccccc3)C(=O)C(c3ccccc3)(c3ccccc3)ON21 (stereo not given)	-12
CN1C2CCC1/C(=C/c1cccn1C)C(=O)/C2=C\c1cccn1C	25*
CSc1nsc(SCSc2nnc(-c3ccccc3)o2)n1	-4
